Data reported in the supplement of paper PMC8975748.
Structures can show the parent of a compound that is named as a salt.

test system: Saccharomyces cerevisiae BY4741 SeMeCo community; assay: z-score of subpopulation abundance vs DMSO median, subpopulation auxotrophic for LM; higher = larger share of this subpopulation than in DMSO controls; conditions: 10 µM; 24 h; SM minimal medium; subpopulation (auxotrophy): LM
Description: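 Fluorescent four-plasmid SeMeCo (self-establishing metabolically cooperating S. cerevisiae BY4741 community; plasmids pH-mRuby2, pL-mWasabi, pU-eCFP, pM-TagRFP657) was grown 24 h in minimal SM medium with each Selleck FDA-approved drug at 10 µM in 384-well plates. Cells were fixed and imaged by high-content confocal microscopy. For each auxotrophic subpopulation (and the prototroph), a z-score gives the deviation from the DMSO vehicle-control population median.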

Row | Structure (SMILES) | z-score of subpopulation abundance
1 | Cc1ccc2c(Cl)cc(Cl)c(O)c2n1 [Chlorquinaldol] | 9.8
2 | C/C=C\c1ccc(O)c(OC)c1 [Isoeugenol] | 0.87
3 | CC(=O)Oc1ccc(C(=C2CCCCC2)c2ccc(OC(C)=O)cc2)cc1 [Cyclofenil] | -1.03
4 | CCOc1cc(N)c(Cl)cc1C(=O)NCC1CN(Cc2ccc(F)cc2)CCO1 (stereo not given) [Mosapride Citrate] | -0.05
5 | Nc1ccc(/N=N/c2ccccc2)c(N)n1 [Phenazopyridine HCl] | 0.47
6 | CCN1CCN(C(=O)N[C@@H](C(=O)N[C@@H]2C(=O)N3C(C(=O)O)=C(CSc4nnnn4C)CS[C@H]23)c2ccc(O)cc2)C(=O)C1=O [Cefoperazone] | 1.36
7 | CN(C)CC/C=C1/c2ccccc2Sc2ccc(Cl)cc21 [Chlorprothixene] | 0.18
8 | CCCCCc1ccc(C)cc1O [Amylmetacresol] | -0.71
9 | CC(=O)OCC1=C(C(=O)O)N2C(=O)C(NC(=O)CSC(=NC(C)C)NC(C)C)C2SC1 (stereo not given) [Cefathiamidine] | -1.11
10 | C[C@@H](O)[C@H]1C(=O)N2C(C(=O)O)=C(S[C@@H]3CN[C@H](C(=O)Nc4cccc(C(=O)O)c4)C3)[C@H](C)[C@H]12 [Ertapenem sodium] | -0.04
11 | COc1cccc2c1C(=O)c1c(O)c3c(c(O)c1C2=O)C[C@@](O)(C(=O)CO)C[C@@H]3O[C@H]1C[C@H](N)[C@H](O[C@@H]2CCCCO2)[C@H](C)O1 [Pirarubicin] | -3.84
12 | Cc1cc(NS(=O)(=O)c2ccc(N)cc2)no1 [Sulfamethoxazole] | 0.08
13 | CC[C@H](Nc1ncnc2[nH]cnc12)c1nc2cccc(F)c2c(=O)n1-c1ccccc1 [Idelalisib (CAL-101, GS-1101)] | -0.23
14 | C=CC1=C(C(=O)O)N2C(=O)[C@@H](NC(=O)/C(=N\OCC(=O)O)c3csc(N)n3)[C@H]2SC1 [Cefixime] | -0.13
15 | COc1cccc(CCc2ccccc2OCC(CN(C)C)OC(=O)CCC(=O)O)c1 (stereo not given) [Sarpogrelate hydrochloride] | -0.29
16 | Cc1cc(-n2c(=O)[nH]c(=O)n(C)c2=O)ccc1Oc1ccc(SC(F)(F)F)cc1 [Toltrazuril] | -0.18
17 | COc1cc2c(cc1OC)-c1cc3ccc(OC)c(OC)c3c[n+]1CC2 [Palmatine] | 1.94
18 | CC(=O)[O-].[K+] [Potassium acetate] | -0.98
19 | N[C@@H]1CCCCN(c2c(F)cc3c(=O)c(C(=O)O)cn(C4CC4)c3c2Cl)C1 [Besifloxacin HCl] | 0.38
20 | COc1ccccc1N1CCN(CCCNc2cc(=O)n(C)c(=O)n2C)CC1 [Urapidil HCl] | -0.25

Row | Structure (SMILES) | z-score of subpopulation abundance
21 | C=C[C@]1(C)C[C@@H](OC(=O)CSC(C)(C)CNC(=O)[C@H](N)C(C)C)[C@]2(C)[C@H](C)CC[C@]3(CCC(=O)[C@H]32)[C@@H](C)[C@@H]1O [Valnemulin HCl] | 0.54
22 | Oc1ccc(Cl)c2cccnc12 [Cloxiquine] | 8.36
23 | NC(=O)C(c1ccccc1)(c1ccccc1)[C@@H]1CCN(CCc2ccc3c(c2)CCO3)C1 [Darifenacin HBr] | -0.2
24 | CCC(=O)Oc1ccc2c(c1)CCC1C2CCC2(C)C(OC(=O)CC)CCC12 (stereo not drawn) [Estradiol dipropionate(17-Beta-Estradiol-3,17-Dipropionate)] | -0.31
25 | CCC[C@@H]1C[C@@H](C(=O)N[C@@H]([C@H]2O[C@H](SC)[C@H](O)[C@@H](O)[C@H]2O)[C@@H](C)O)N(C)C1 [Lincomycin HCl] | -0.14
26 | COc1ccc2[nH]c([S+]([O-])Cc3ncc(C)c(OC)c3C)nc2c1 (stereo not given) [Omeprazole Sodium] | -0.57
27 | Nc1nc2c(ncn2COCCO)c(=O)[nH]1 [Aciclovir] | 0.9
28 | CCCNCC(O)COc1ccccc1C(=O)CCc1ccccc1 (stereo not given) [Propafenone HCl] | 0.27
29 | COc1cc(/C=C/C(=O)N2CCN(CC(=O)N3CCCC3)CC2)cc(OC)c1OC [Cinepazide maleate] | -1.06
30 | CC(=O)O[C@H]1C[C@@H]2CC[C@@H]3[C@H](CC[C@@]4(C)[C@H]3C[C@H]([N+]3(C)CCCCC3)[C@@H]4OC(C)=O)[C@@]2(C)C[C@@H]1N1CCCCC1 [Vecuronium Bromide] | -1.11
31 | CN1CCN(CC(=O)N2c3ccccc3C(=O)Nc3cccnc32)CC1 [Pirenzepine dihydrochloride] | -0.32
32 | O=C(O)c1ccccc1O [Salicylic acid] | -0.74
33 | Nc1nc(=O)[nH]cc1F [Flucytosine] | -4.29
34 | Clc1ccc(CCC(Cn2ccnc2)Sc2c(Cl)cccc2Cl)cc1 (stereo not given) [Butoconazole nitrate] | -0.84
35 | Nc1c(CC(=O)O)cccc1C(=O)c1ccccc1 [Amfenac Sodium Monohydrate] | 0.25
36 | COc1ccc2cc3[n+](cc2c1OC)CCc1cc2c(cc1-3)OCO2 [Berberine Sulfate] | -0.28
37 | C[C@]12CC[C@@H]3c4ccc(OC(=O)c5ccccc5)cc4CC[C@H]3[C@@H]1CC[C@@H]2O [Estradiol Benzoate] | 0.31
38 | OB1OCc2cc(F)ccc21 [Tavaborole (AN-2690)] | 6.17
39 | Clc1ccc(C(Cn2ccnc2)OCc2ccsc2Cl)c(Cl)c1 (stereo not given) [Tioconazole] | -1.99
40 | COc1cc2c(cc1OC)[C@@H]1Cc3ccc(OC)c(OC)c3CN1CC2 [Rotundine] | -0.15
